# Results from PMC7862700, “An all-to-all approach to the identification of sequence-specific readers for epigenetic DNA modifications on cytosine”.
# How the values were obtained:
# Assay in all cases: DAPPL (digital affinity profiling via proximity ligation, sequencing); 10 mM Tris-HCl pH 7.5, 50 mM NaCl, 1 mM DTT, 4% glycerol, room temperature, 30 min; GST-TFs on glutathione beads, 16-mer random dsDNA library, 0.1% formaldehyde crosslink after washing; high values mean tight binding
# [1] = target: T1, FLI1 (Homo sapiens, UniProt Q01543 1-452); details: protein: recombinant; tags: N-terminal GST; dsDNA, one strand shown
# T1 sequence: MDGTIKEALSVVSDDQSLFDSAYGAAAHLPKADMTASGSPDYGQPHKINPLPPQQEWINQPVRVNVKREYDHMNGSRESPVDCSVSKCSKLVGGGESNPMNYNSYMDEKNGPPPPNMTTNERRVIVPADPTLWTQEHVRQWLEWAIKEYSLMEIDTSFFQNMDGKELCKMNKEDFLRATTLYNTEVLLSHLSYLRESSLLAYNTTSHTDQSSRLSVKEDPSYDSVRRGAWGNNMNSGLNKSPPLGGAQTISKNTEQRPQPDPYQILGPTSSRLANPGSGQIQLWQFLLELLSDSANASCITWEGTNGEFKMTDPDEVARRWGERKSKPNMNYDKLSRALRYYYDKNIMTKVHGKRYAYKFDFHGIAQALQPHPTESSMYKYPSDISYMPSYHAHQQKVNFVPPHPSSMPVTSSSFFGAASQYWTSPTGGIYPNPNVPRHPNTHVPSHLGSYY
# Summary of the method: (§1)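 Beads coated with glutathione captured GST-fused human transcription factors that had been expressed in yeast, and the factors were then given DNA barcodes and pooled with a tag-only sample. The pools were incubated with 200 nmole of a random double-stranded 16-mer DNA library in Tris/NaCl/DTT/glycerol buffer for 30 min at room temperature, washed, crosslinked with 0.1% formaldehyde and proximity-ligated with BsaI/T4 ligase at 37 °C for 1 h. PCR amplification and Illumina NextSeq500 sequencing came last. Binding signal is each hexamer's read frequency for a factor divided by its frequency for the tag-only sample.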
# [2] = target: T2, ELK1 (Homo sapiens, UniProt P19419 1-428); details: protein: recombinant; tags: N-terminal GST; dsDNA, one strand shown
# T2 sequence: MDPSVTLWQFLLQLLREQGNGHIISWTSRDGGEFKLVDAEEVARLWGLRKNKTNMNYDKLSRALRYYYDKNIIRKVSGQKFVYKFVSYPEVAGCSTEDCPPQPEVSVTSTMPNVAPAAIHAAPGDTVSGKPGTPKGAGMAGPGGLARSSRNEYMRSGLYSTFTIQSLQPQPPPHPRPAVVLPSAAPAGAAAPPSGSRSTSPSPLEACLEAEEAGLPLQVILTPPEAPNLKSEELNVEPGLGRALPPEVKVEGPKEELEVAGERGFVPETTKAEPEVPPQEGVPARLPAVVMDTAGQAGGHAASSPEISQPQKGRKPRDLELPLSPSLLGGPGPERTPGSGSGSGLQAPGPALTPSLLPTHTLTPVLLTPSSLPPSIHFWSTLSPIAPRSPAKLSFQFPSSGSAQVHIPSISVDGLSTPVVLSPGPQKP
# Summary of the method: as §1
# [3] = target: T3, GABPA (Homo sapiens, UniProt Q06546 1-454); details: protein: recombinant; tags: N-terminal GST; dsDNA, one strand shown
# T3 sequence: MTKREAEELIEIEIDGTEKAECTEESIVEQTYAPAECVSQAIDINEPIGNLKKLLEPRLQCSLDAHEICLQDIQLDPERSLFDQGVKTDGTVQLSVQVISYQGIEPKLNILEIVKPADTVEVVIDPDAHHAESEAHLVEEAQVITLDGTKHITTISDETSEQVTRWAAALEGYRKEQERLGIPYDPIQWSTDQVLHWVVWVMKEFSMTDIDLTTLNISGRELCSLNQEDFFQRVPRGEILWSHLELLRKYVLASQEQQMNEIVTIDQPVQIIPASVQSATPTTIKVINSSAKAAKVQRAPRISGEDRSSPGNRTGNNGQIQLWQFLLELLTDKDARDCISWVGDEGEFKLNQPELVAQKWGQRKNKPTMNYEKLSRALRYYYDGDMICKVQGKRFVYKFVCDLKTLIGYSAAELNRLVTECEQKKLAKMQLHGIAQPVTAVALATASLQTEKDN
# Summary of the method: as §1
# [4] = target: T4, ERG (Homo sapiens, UniProt P11308 1-479); details: protein: recombinant; tags: N-terminal GST; dsDNA, one strand shown
# T4 sequence: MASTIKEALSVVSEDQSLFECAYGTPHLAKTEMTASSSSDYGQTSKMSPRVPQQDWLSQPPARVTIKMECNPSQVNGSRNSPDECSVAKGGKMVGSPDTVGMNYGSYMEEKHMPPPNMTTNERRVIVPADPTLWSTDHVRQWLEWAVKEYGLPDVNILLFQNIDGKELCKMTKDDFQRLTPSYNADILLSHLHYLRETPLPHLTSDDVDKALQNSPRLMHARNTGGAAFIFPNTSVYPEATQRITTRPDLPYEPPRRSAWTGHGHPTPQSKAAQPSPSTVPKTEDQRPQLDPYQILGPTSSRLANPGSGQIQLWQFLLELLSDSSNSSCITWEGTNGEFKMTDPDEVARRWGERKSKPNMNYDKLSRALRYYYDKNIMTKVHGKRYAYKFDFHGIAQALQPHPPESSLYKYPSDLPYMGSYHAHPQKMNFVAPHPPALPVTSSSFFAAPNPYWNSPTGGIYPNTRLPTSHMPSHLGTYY
# Summary of the method: as §1
# [5] = target: ELF1 (Homo sapiens, UniProt P32519 1-619); details: protein: recombinant; tags: N-terminal GST; dsDNA, one strand shown
# Summary of the method: as §1
# [6] = target: T5, EHF (Homo sapiens, UniProt Q9NZC4 1-300); details: protein: recombinant; tags: N-terminal GST; dsDNA, one strand shown
# T5 sequence: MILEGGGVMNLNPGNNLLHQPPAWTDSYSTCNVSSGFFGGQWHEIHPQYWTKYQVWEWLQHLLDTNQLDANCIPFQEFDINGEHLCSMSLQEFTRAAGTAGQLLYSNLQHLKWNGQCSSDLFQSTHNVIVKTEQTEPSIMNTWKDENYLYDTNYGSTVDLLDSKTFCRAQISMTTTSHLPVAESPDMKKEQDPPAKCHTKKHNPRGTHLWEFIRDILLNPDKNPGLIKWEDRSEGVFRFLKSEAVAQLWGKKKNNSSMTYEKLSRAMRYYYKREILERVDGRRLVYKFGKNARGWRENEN
# Summary of the method: as §1
# [7] = target: SPI1 (Homo sapiens, UniProt P17947 1-270); details: protein: recombinant; tags: N-terminal GST; dsDNA, one strand shown
# Summary of the method: as §1
# [8] = target: SPIB (Homo sapiens, UniProt Q01892 1-262); details: protein: recombinant; tags: N-terminal GST; dsDNA, one strand shown
# Summary of the method: as §1
# [9] = target: T6, ELK3 (Homo sapiens, UniProt P41970 1-407); details: protein: recombinant; tags: N-terminal GST; dsDNA, one strand shown
# T6 sequence: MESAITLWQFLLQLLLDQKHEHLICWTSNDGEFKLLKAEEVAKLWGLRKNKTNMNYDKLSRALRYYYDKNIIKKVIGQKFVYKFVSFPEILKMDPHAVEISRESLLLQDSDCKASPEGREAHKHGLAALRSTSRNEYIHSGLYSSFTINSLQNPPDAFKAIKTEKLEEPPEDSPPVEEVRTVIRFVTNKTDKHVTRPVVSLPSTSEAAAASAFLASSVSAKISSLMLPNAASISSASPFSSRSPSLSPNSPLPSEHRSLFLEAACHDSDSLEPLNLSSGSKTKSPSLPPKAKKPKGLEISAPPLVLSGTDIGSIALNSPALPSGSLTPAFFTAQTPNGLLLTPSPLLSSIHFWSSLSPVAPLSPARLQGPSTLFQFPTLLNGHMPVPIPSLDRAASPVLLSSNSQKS
# Summary of the method: as §1
# [10] = target: T7, FEV (Homo sapiens, UniProt Q99581 1-238); details: protein: recombinant; tags: N-terminal GST; dsDNA, one strand shown
# T7 sequence: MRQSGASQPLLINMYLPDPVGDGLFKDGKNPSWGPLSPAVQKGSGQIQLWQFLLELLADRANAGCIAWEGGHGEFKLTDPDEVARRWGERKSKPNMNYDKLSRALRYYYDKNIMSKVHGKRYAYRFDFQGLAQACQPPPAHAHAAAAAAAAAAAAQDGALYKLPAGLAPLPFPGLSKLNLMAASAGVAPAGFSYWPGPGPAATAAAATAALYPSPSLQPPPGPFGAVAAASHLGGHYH
# Summary of the method: as §1
# [11] = target: ETV5 (Homo sapiens, UniProt P41161 1-510); details: protein: recombinant; tags: N-terminal GST; dsDNA, one strand shown
# Summary of the method: as §1
# [12] = target: HSF1 (Homo sapiens, UniProt Q00613 1-529); details: protein: recombinant; tags: N-terminal GST; chain copies: 3; dsDNA, one strand shown
# Summary of the method: as §1
# [13] = target: T8, SPIC (Homo sapiens, UniProt Q8N5J4 1-248); details: protein: recombinant; tags: N-terminal GST; dsDNA, one strand shown
# T8 sequence: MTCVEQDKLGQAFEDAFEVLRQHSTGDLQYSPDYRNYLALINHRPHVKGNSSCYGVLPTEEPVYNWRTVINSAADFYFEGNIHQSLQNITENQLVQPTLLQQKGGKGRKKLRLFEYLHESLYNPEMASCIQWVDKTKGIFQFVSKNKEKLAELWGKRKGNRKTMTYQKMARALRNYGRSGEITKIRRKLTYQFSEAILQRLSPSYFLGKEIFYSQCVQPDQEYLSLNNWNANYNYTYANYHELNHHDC
# Summary of the method: as §1
# [14] = target: ELF4 (Homo sapiens, UniProt Q99607 1-663); details: protein: recombinant; tags: N-terminal GST; dsDNA, one strand shown
# Summary of the method: as §1
# [15] = target: T9, ETV2 (Homo sapiens, UniProt O00321 1-342); details: protein: recombinant; tags: N-terminal GST; dsDNA, one strand shown
# T9 sequence: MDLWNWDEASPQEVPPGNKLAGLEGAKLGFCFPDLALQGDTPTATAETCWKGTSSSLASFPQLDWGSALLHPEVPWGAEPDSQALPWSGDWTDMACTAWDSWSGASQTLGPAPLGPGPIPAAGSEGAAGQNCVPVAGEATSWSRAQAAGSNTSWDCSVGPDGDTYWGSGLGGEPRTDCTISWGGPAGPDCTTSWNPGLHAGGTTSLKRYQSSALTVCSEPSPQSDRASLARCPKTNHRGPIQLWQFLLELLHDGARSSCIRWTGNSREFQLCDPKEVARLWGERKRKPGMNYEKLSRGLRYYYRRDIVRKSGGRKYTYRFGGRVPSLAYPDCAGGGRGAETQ
# Summary of the method: as §1
# [16] = target: T10, ELF3 (Homo sapiens, UniProt P78545 1-371); details: protein: recombinant; tags: N-terminal GST; dsDNA, one strand shown
# T10 sequence: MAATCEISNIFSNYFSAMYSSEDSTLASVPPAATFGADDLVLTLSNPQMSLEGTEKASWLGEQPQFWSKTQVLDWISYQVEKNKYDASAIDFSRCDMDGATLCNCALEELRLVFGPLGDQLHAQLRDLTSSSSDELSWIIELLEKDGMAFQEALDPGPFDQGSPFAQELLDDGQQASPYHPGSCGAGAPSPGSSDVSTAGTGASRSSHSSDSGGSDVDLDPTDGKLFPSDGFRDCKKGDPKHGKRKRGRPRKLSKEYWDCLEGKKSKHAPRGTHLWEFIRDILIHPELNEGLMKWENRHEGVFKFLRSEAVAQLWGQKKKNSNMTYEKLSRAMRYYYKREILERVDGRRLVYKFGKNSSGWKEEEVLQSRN
# Summary of the method: as §1
# [17] = target: CRX (Homo sapiens, UniProt O43186 1-299); details: protein: recombinant; tags: N-terminal GST; dsDNA, one strand shown
# Summary of the method: as §1
# [18] = target: ETV1 (Homo sapiens, UniProt P50549 1-477); details: protein: recombinant; tags: N-terminal GST; dsDNA, one strand shown
# Summary of the method: as §1
# Sequence of CRX (O43186 whole entry): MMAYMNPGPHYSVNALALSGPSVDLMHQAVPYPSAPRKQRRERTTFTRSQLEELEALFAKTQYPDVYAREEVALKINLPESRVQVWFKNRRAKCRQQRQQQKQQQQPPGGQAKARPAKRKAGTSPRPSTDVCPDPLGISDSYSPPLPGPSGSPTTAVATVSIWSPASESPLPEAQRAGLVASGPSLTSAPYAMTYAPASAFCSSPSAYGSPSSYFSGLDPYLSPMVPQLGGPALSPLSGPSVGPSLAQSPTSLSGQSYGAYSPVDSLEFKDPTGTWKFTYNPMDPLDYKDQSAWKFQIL
# Sequence of ETV5 (P41161 whole entry): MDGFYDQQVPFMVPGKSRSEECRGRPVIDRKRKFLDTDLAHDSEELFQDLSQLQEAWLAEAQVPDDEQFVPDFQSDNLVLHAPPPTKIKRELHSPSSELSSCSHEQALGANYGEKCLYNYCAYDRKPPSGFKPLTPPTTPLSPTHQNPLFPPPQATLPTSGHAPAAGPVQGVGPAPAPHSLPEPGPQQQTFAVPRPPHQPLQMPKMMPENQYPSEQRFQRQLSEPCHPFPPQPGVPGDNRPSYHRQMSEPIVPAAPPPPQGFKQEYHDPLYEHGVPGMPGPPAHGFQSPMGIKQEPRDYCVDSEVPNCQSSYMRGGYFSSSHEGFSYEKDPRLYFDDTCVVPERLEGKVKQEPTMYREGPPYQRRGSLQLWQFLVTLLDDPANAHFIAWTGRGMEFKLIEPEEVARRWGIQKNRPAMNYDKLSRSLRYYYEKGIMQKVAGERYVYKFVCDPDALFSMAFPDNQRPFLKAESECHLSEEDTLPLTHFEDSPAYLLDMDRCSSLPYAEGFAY
# Sequence of SPIB (Q01892 whole entry): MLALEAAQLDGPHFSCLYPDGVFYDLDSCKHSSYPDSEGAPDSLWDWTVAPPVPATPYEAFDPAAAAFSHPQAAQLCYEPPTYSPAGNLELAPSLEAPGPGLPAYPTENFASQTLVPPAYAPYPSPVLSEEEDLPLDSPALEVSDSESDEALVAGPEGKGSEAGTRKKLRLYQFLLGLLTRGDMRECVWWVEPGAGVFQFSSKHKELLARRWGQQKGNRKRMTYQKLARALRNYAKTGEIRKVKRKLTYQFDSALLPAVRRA
# Sequence of HSF1 (Q00613 whole entry): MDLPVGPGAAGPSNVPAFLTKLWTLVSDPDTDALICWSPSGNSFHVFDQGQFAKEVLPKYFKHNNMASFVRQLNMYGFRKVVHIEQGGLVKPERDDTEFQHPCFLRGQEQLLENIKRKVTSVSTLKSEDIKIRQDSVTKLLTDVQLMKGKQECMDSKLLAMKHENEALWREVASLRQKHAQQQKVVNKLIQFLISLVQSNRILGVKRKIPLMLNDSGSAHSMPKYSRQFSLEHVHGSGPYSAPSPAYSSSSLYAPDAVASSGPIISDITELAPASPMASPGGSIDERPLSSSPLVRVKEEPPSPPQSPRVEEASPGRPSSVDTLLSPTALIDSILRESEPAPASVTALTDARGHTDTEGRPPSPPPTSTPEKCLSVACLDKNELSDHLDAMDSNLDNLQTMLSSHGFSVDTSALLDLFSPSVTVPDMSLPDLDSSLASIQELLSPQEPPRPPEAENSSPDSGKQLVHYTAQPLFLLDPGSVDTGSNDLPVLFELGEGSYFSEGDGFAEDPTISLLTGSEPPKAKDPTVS
# Sequence of ELF4 (Q99607 whole entry): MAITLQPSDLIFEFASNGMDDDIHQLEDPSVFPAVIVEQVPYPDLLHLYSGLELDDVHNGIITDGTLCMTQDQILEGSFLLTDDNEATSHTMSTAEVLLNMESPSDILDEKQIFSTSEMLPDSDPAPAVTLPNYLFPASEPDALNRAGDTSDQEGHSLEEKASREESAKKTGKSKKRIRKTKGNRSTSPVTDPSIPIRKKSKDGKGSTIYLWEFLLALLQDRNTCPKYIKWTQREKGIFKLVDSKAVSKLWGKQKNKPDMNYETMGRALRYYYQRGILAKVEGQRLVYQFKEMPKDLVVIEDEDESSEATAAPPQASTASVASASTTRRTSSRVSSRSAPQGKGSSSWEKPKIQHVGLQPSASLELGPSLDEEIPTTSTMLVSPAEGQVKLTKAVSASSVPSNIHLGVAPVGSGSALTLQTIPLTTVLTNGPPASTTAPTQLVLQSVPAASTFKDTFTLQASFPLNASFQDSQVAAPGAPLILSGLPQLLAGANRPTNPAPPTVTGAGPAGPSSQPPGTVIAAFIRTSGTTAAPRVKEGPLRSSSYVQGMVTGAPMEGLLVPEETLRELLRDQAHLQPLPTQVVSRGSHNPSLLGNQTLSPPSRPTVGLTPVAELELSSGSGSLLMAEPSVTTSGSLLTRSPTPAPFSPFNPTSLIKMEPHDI
# Sequence of ETV1 (P50549 whole entry): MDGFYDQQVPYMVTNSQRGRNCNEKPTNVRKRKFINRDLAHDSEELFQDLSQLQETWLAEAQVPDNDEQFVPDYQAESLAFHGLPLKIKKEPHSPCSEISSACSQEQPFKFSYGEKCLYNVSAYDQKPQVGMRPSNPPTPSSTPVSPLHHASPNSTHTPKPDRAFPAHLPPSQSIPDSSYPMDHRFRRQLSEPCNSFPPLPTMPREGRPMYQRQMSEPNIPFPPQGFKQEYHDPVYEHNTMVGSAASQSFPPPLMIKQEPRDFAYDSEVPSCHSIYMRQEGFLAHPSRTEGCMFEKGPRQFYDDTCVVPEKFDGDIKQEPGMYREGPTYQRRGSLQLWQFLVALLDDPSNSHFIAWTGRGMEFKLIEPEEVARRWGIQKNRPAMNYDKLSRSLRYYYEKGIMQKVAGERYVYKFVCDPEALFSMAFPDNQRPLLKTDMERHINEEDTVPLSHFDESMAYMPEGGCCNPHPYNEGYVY
# Sequence of ELF1 (P32519 whole entry): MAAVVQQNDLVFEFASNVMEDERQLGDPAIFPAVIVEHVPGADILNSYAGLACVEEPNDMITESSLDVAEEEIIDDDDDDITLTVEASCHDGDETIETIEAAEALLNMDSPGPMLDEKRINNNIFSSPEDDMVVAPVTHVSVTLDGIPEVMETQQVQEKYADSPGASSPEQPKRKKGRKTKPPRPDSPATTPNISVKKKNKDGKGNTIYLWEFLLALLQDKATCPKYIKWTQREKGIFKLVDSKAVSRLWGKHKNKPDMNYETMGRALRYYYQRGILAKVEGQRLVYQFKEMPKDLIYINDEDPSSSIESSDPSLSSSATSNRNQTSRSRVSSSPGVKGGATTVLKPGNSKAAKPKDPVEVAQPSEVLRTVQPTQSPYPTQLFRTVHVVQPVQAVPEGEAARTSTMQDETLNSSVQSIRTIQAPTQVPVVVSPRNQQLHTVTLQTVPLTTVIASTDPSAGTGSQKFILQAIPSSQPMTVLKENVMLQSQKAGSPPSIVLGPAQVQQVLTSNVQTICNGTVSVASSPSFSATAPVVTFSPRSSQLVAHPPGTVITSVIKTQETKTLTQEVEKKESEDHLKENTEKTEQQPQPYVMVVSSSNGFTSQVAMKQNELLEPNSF
sequence,measurement,setting,value
ATAAGC,binding signal,[1],"1.02 fold enrichment (6-mer frequency, TF over GST control)"
same,binding signal,[2],"1.09 fold enrichment (6-mer frequency, TF over GST control)"
same,binding signal,[3],"1.11 fold enrichment (6-mer frequency, TF over GST control)"
same,binding signal,[4],"1.08 fold enrichment (6-mer frequency, TF over GST control)"
same,binding signal,[5],"1.1 fold enrichment (6-mer frequency, TF over GST control)"
same,binding signal,[6],"1.05 fold enrichment (6-mer frequency, TF over GST control)"
same,binding signal,[7],"1.01 fold enrichment (6-mer frequency, TF over GST control)"
same,binding signal,[8],"1.11 fold enrichment (6-mer frequency, TF over GST control)"
same,binding signal,[9],"1.05 fold enrichment (6-mer frequency, TF over GST control)"
same,binding signal,[10],"1.02 fold enrichment (6-mer frequency, TF over GST control)"
same,binding signal,[11],"1.11 fold enrichment (6-mer frequency, TF over GST control)"
same,binding signal,[12],"1.67 fold enrichment (6-mer frequency, TF over GST control)"
same,binding signal,[13],"1.08 fold enrichment (6-mer frequency, TF over GST control)"
same,binding signal,[14],"1.11 fold enrichment (6-mer frequency, TF over GST control)"
same,binding signal,[15],"1.07 fold enrichment (6-mer frequency, TF over GST control)"
same,binding signal,[16],"1.12 fold enrichment (6-mer frequency, TF over GST control)"
same,binding signal,[17],"2.4 fold enrichment (6-mer frequency, TF over GST control)"
same,binding signal,[18],"1.11 fold enrichment (6-mer frequency, TF over GST control)"
